This is an account of results in PubChem BioAssay AID651610 (Broad Institute, 2012).

Values joined by “and” are separate entries in the source; they are usually repeats but may differ in a detail not shown here. Identical values can stand only once. The whole screen tested about 360,000 compounds, of which about 3,900 (1.1%) were called active. Many of the other results were omitted from the sample, so actives are more common in it than they were. A number with no mark means an inactive call.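 Rule for the calls: active = mean replicate inhibition score of at least 50 and every replicate individually at or above 50; inconclusive = only one of the two criteria met; inactive = mean below 50 and not all replicates reaching 50.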

The test can be described thus: blockers of JRFL envelope-mediated fusion – HeLa-JRFL effector, CEM21 target cells, luciferase, primary screen (AID 651610).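 Note: 0% = plate neutral controls and 100% = maraviroc near 300 nM.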 The conditions noted are these: HeLa-JRFL Env/CEM21 cell fusion, hits give high values.

For the compound `O=C(NCc1ccco1)c1cc2sccc2n1Cc1ccc(F)cc1`, the inhibition (at 16.7 µM unless noted) was 20.8% [at 12.3 µM].

Regarding `COc1ccc([N+](=O)[O-])cc1N(CC(O)CN(CC(C)C)CC(C)C)S(=O)(=O)c1ccc(C)cc1` (centres undefined), under “at 16.7 µM unless noted”, the inhibition was -12.9% [at 12.3 µM].

As to `O=C(NCc1ccco1)c1ccc(Cn2c(=O)c3sccc3n(Cc3ccc(F)cc3)c2=O)cc1`, the inhibition (at 16.7 µM unless noted) is 78.1% [at 12.3 µM] (active). Still for that read-out and setting: to `C[C@@H]1CN([C@H](C)CO)C(=O)Cc2cc(NC(=O)c3ccncc3)ccc2O[C@H]1CN(C)Cc1ccc(-c2ccccc2)cc1` belongs 18.5%; to `COc1cccc(S(=O)(=O)Nc2ccc3c(c2)[C@@H]2C[C@H](CC(=O)NC4CCCCC4)O[C@H](CO)[C@@H]2O3)c1`, -12.8%; to `C[C@@H]1CN([C@@H](C)CO)C(=O)c2cc(NC(=O)C3CCCCC3)ccc2O[C@@H](C)CCCCO[C@H]1CN(C)C(=O)Nc1ccc2c(c1)OCO2`, -19.1%. Still for that read-out and setting: next, `COC(=O)[C@@]12C[C@@H](CC(=O)NCc3cccc(C(F)(F)F)c3)C(=O)N(Cc3ccco3)C1=CCC(C)(C)C2`: 74.9% [at 12.3 µM] (active). Still for that read-out and setting: to `CCOC(=O)[C@]12CCC=C1N(CCC1=CCCCC1)C(=O)[C@H](CC(=O)NCc1ccc(C)o1)C2` belongs -8.89% [at 12.3 µM]; to `Cc1ccc(O)c(-c2cc(C(=O)NCc3ccccc3)[nH]n2)c1`, -126% [at 12.3 µM].

For the compound `C[C@@H]1CN([C@H](C)CO)C(=O)Cc2cc(NS(=O)(=O)c3cccs3)ccc2O[C@@H]1CN(C)C(=O)Nc1ccc(F)cc1`, the inhibition (at 16.7 µM unless noted) is -7.97%. Same read-out and setting: next, `C[C@@H]1CN([C@H](C)CO)C(=O)c2cc(NC(=O)Nc3cccc4ccccc34)ccc2O[C@@H](C)CCCCO[C@H]1CN(C)S(=O)(=O)c1cccs1`: 15.1%; `CCCCCc1c(-c2ccc(OC)c(OC)c2)ncn1CCc1ccccc1OC`: 49.2% [at 12.3 µM]. Same read-out and setting: next, `CCCCCc1c(Cc2ccccc2)ncn1CCc1ccccc1OC`: 109% [at 12.3 µM] (active); `CCCCCc1c(-c2cccc(Br)c2)ncn1CCc1ccccc1OC`: 11.9% [at 12.3 µM]. The same measure, in the same setting: next, `O=C(C[C@H]1C[C@H]2c3cc(NC(=O)CC4CC4)ccc3O[C@H]2[C@H](CO)O1)NCc1ccccc1`: 8.72%. Turning to `CC(=O)C1=C(C)N(Cc2ccc(Cl)cc2)C(=S)NC1c1ccc(F)cc1` (centres undefined), where the note is “at 16.7 µM unless noted”, the inhibition is 62.3% [at 12.3 µM] (active). With `CC(=O)C1=C(C)N(Cc2ccccc2)C(=S)NC1c1cccc(Br)c1` (centres undefined), the inhibition (at 16.7 µM unless noted) was 0.027% [at 12.3 µM]. Same read-out and setting: to `COC(=O)C1=C(C)N(Cc2ccc(F)cc2)C(=S)NC1c1cccc(Cl)c1` (centres undefined) belongs 34.2% [at 12.3 µM]; to `C[C@@H]1CCCCO[C@@H](CN(C)S(=O)(=O)c2cccs2)[C@@H](C)CN([C@H](C)CO)C(=O)c2cc(NC(=O)Nc3ccc4c(c3)OCO4)ccc2O1`, 4.87%; to `COCC(=O)Nc1ccc2c(c1)C(=O)N(C)C[C@H](OC)[C@@H](C)CN(C(=O)Cc1cccnc1)[C@@H](C)CO2`, 0.828%. As to `S=c1c2[nH]cnc2ncn1CCSc1ncnc2nc[nH]c12`, the inhibition (at 16.7 µM unless noted) was -6.63% [at 12.3 µM]. Turning to `CCc1ccc(N(CC)c2ncnc3nc[nH]c23)cc1`, the inhibition (at 16.7 µM unless noted) is 55.5% [at 12.3 µM] (active).

Take `CCC(=O)N1[C@H](C(=O)NCc2ccc(F)cc2)[C@@H](CO)[C@@H]2Cn3c(ccc(C4=CCCCC4)c3=O)[C@@H]21`: where the note is “at 16.7 µM unless noted”, the inhibition was 22.3%. Same read-out and setting: to `C[C@@H]1CCCCO[C@@H](CN(C)Cc2ccncc2)[C@@H](C)CN([C@@H](C)CO)C(=O)c2cc(N(C)C)ccc2O1` belongs 12.4%.

With `C=CCNc1ncnc2ccc(Br)cc12`, the inhibition is, setting by setting: (at 12.3 µM) 92.8% (active); (at 16.7 µM) 9.63% and 27.5%.

`Brc1ccc2ncnc(NCc3cccnc3)c2c1`: where the note is “at 16.7 µM unless noted”, the inhibition was 43.2% [at 12.3 µM].

On to `O=C(O)CCCCCNc1ncnc2ccc(Br)cc12`, for which the inhibition (at 16.7 µM unless noted) was 26.9% [at 12.3 µM].

On to `CN1CCN(C(=O)C[C@H]2C[C@H]3c4cc(NC(=O)Nc5ccccc5F)ccc4O[C@H]3[C@H](CO)O2)CC1`, for which the inhibition (at 16.7 µM unless noted) was -13.6%.

As for `COc1ccccc1CNC(=O)C[C@@H]1C[C@@H]2c3cc(NC(=O)C4CCOCC4)ccc3O[C@@H]2[C@@H](CO)O1`, for the setting “at 16.7 µM unless noted”, the inhibition was -2.64%.

Turning to `O=C(Nc1ccc(CN2CCOCC2)cc1)c1cc(Cl)ccc1Cl`, the inhibition (at 16.7 µM unless noted) was -16% [at 12.3 µM].

Take `CCOC(=O)N1CCN(Cc2nc3cc(NC(C)=O)ccc3n2C)CC1`: the inhibition (at 16.7 µM unless noted) is 9.8% [at 12.3 µM].

Take `Cn1c(CN2CCOCC2)nc2cc(NC(=O)c3ccc(Cl)cc3)ccc21`: where the note is “at 16.7 µM unless noted”, the inhibition is 66.4% [at 12.3 µM] (active). Same read-out and setting: to `CNC[C@@H]1Oc2cc(-c3ccccc3OC)ccc2S(=O)(=O)N([C@@H](C)CO)C[C@H]1C` belongs -40.9%; to `CCCNC(=O)N(C)C[C@H]1Oc2cc(-c3ccncc3)ccc2S(=O)(=O)N([C@H](C)CO)C[C@H]1C`, -10.2%; to `CC(=O)c1c(C)[nH]c(C(=O)OCC(=O)Nc2c(C)cccc2C)c1C`, 76.4% [at 12.3 µM] (active). Same read-out and setting: next, `CC(=O)c1c(C)[nH]c(C(=O)OCC(=O)Nc2cc(S(=O)(=O)N3CCCCC3)ccc2C)c1C`: 0.591% [at 12.3 µM]. Turning to `CC(=O)c1c(C)[nH]c(C(=O)OCC(=O)NCCC(C)C)c1C`, the inhibition (at 16.7 µM unless noted) was 38.2% [at 12.3 µM]. As to `CO[C@@H]1CN(C)C(=O)c2cc(NS(=O)(=O)c3ccccc3C)ccc2OC[C@@H](C)N(S(C)(=O)=O)C[C@@H]1C`, the inhibition (at 16.7 µM unless noted) is 23.9%. As for `C[C@@H]1CN([C@@H](C)CO)C(=O)c2cc(-c3ccccc3F)cnc2O[C@@H]1CN(C)Cc1cccc(F)c1`, where the note is “at 16.7 µM unless noted”, the inhibition is 6.32%.

Take `Cc1cccc(C)c1NC(=O)CN1CCN(c2ccc(F)cc2)CC1`: the inhibition (at 16.7 µM unless noted) is -17.6% [at 12.3 µM]. The same measure, in the same setting: next, `O=C(COC(=O)C1CCCO1)Nc1nc(-c2ccc(F)cc2)cs1` (centres undefined): -32.6% [at 12.3 µM]. Same read-out and setting: next, `CC1CCCC(C)N1C(=O)CN1CCN(c2nc(-c3ccc(F)cc3)cs2)CC1` (centres undefined): 57.8% [at 12.3 µM] (active). Still for that read-out and setting: to `C[C@@H]1CN([C@@H](C)CO)S(=O)(=O)c2ccc(C#Cc3ccccc3F)cc2O[C@H]1CN(C)C(=O)c1ccc2c(c1)OCO2` belongs 48.7%.

One may read the inhibition as the relative decrease from the control value, in per cent.
